In PubChem BioAssay (Tox21):
Inconclusive results are not listed. The source made the active and inactive calls. Calls follow the shape of the full dose curve.

molecular target: Thyrotropin receptor (Homo sapiens) (UniProt P16473); experiment: qHTS assay to identify small molecule agonists of the thyroid stimulating hormone receptor (TSHR) signaling pathway (AID 1224843); conditions: TSHR-HEK293 cells, cAMP HTRF, agonist mode, 30 min; series mostly up to 92.4 µM; activation: at the top concentration; also: nearly all actives have a fitted effect of over 45% in size
Text: National Center for Advancing Translational Sciences [NCATS]
NIH Chemical Genomics Center [NCGC]
U.S. Environmental Protection Agency [EPA]
National Institutes of Environmental Health Sciences [NIEHS]
National Toxicology Program [NTP]
U.S. Food and Drug Administration [FDA]
TSHR is the receptor for thyrotropin (thyroid stimulating hormone or TSH), a member of the glycoprotein hormone family. TSH is released by the anterior pituitary gland and is the main regulator of thyroid gland growth and development. Upon binding circulating thyrotropin, a G-protein signal cascade activates adenylyl cyclase and […] cAMP concentration is increased. cAMP is a key second messenger involved extensively in cellular signal transduction pathways associated with the majority of G-protein coupled receptors (GPCRs). The activation of these GPCRs by neurotransmitters, lipids, nucleotides, peptides and hormones results in the activation or the inhibition of plasma membrane-bound adenylate cyclase through heterotrimeric G-proteins. A cell-based TSHR assay was used to screen the Tox21 10K library for compounds that can modulate TSHR in agonist mode.
Tox21 Assay Protocol Summary:
TSHR-Hek293 cells were dispensed at 800 cells/4uL/well in 1536-well white plates using a Multidrop dispenser. […] The plates were incubated at room temperature for 30 min. 2.5 ul/well of cAMP-d2 and 2.5ul/well of anti-cAMP-cryptate was added respectively into the assay plates using a Flying Reagent Dispenser. After 1 hr incubation at room temperature, the fluorescence intensity in the plates was measured using an Envision plate reader. Each test compound was measured at 15 concentrations and in triplicates.
% is scaled to controls: 0 for no effect and ±100 for the full control effect; potency is read from the fitted curve at half-maximal effect.

Chain of Thyrotropin receptor (Homo sapiens) (P16473 whole entry, looked up): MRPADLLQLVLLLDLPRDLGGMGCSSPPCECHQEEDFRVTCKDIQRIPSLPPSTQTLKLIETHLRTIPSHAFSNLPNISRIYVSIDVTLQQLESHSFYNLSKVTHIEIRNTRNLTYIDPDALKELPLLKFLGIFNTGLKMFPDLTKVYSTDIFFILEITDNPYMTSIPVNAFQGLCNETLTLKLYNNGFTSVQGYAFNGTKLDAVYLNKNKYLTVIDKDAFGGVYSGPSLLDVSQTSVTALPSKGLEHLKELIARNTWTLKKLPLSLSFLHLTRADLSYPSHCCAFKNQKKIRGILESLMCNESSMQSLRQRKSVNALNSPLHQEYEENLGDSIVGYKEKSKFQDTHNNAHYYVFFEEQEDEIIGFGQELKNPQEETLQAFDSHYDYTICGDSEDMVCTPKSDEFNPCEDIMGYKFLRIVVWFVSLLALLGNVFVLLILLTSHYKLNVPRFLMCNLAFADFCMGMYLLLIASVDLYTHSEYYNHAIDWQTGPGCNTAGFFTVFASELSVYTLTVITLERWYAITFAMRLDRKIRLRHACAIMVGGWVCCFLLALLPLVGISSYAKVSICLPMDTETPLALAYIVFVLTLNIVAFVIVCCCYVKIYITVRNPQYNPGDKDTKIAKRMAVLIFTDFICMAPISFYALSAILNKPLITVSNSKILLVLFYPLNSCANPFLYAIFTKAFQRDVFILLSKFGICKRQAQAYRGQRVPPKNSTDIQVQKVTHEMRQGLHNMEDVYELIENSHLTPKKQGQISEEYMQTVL

| Compound | Potency | activation |
| --- | --- | --- |
| O[C@@H](COc1cccc2ncccc12)CN1CCN(C2c3ccccc3[C@@H]3[C@H](c4ccccc42)C3(F)F)CC1 (stereo not given in full) | 11.9 µM (active) |  |
| C[N+](C)(C)CCOC(=O)CCC(=O)OCC[N+](C)(C)C |  | -0.735% [at 42.5 µM] (inactive) |
| COc1ccc(C(=O)Nc2nc3ccccc3c(NCc3ccccc3)c2C#N)cc1 |  | 0.911% (inactive) |
| CN(C)c1ccc(CCO)cc1 |  | 1.07% (inactive) |
| C=CCOC(=O)CCC1CCCCC1 |  | -11.9% (inactive) |
| NCCCN1CCOCC1 |  | 4.01% (inactive) |
| O=C(O)C1(C(=O)Nc2ccc(Cl)cc2Cl)CC1 |  | -23.5% (inactive) |
| O=S(c1cc(Cl)cc(Cl)c1O)c1cc(Cl)cc(Cl)c1O |  | 1.82% [at 42.5 µM] (inactive) |
| COC(=O)C1=C(C)NC(COC(N)=O)=C(C(=O)OC(C)C)C1c1cccc(Cl)c1Cl (stereo not given) |  | 8.88% [at 42.5 µM] (inactive) |
| O=C(O)c1ccco1 |  | 15.2% (inactive) |
| CCCOC(C(=O)OC1CCN(C)CC1)(c1ccccc1)c1ccccc1 |  | -5.67% [at 42.5 µM] (inactive) |
| O=C(OCCc1ccccc1)c1ccccc1 |  | -8.9% (inactive) |
| Nc1ccc([N+](=O)[O-])c(C(F)(F)F)c1 |  | -6.55% [at 42.5 µM] (inactive) |
| COc1ccc(C(=O)c2ccc(OC)cc2O)c(O)c1 |  | -14.8% (inactive) |
| c1ccc(CNCCNCc2ccccc2)cc1 |  | -15.1% [at 42.5 µM] (inactive) |
| Cc1ccc(C(=O)Oc2ccc(C(O)CNC(C)(C)C)cc2OC(=O)c2ccc(C)cc2)cc1 (stereo not given) | 0.0473 µM (active) |  |
| CCc1c(C(=O)NN2CCCCC2)nn(-c2ccc(Cl)cc2Cl)c1-c1ccc(Br)cc1 |  | 0.128% (inactive) |
| CCN(CC)CCOC(=O)C(Cc1cccc2ccccc12)CC1CCCO1 (stereo not given) |  | -1.11% [at 42.5 µM] (inactive) |
| C#Cc1cccc(Nc2ncnc3cc(OCCOC)c(OCCOC)cc23)c1 |  | -3.25% [at 42.5 µM] (inactive) |
| O=C1[C@H]2CCCC[C@H]2C(=O)N1CCCCN1CCN(c2nsc3ccccc23)CC1 |  | 5.88% [at 42.5 µM] (inactive) |

| Compound | Potency | activation |
| --- | --- | --- |
| CCOc1ccc(N=Nc2ccc(/C=C/c3ccc(N=Nc4ccc(OCC)cc4)cc3S(=O)(=O)O)c(S(=O)(=O)O)c2)cc1 |  | 3.4% (inactive) |
| CCOc1ccc(O)cc1 |  | 15% (inactive) |
| C[N+]1(C)CCC(OC(=O)C(O)(c2ccccc2)C2CCCC2)C1 (stereo not given) |  | -0.415% [at 42.5 µM] (inactive) |
| CCCCOC(=O)CCCCCCCC(=O)OCCCC |  | 3% (inactive) |
| CCCCCCOC(=O)NC(=N)c1ccc(NCc2nc3cc(C(=O)N(CCC(=O)OCC)c4ccccn4)ccc3n2C)cc1 |  | -19.4% [at 42.5 µM] (inactive) |
| CC1CCC(=O)C1=O (stereo not given) |  | 6.26% (inactive) |
| CCCCCCCCCCCc1ccccc1 |  | 0.711% (inactive) |
| O=C1C(O)=C(O)C(=O)C(O)=C1O |  | -1.09% [at 42.5 µM] (inactive) |
| CCCCC(=O)OCC(=O)[C@H]1[C@H](C)C[C@H]2[C@@H]3C[C@H](F)C4=CC(=O)C=C[C@]4(C)[C@@]3(F)[C@@H](O)C[C@@]21C |  | -20.4% [at 42.5 µM] (inactive) |
| OCCN1CCN(CCCN2c3ccccc3C=Cc3ccccc32)CC1 |  | -0.812% [at 42.5 µM] (inactive) |
| COc1cc(Cl)ccc1Oc1ccc(Cl)cc1Cl |  | 13.7% (inactive) |
| Nc1ccccc1S(=O)(=O)c1ccccc1 |  | -9.69% (inactive) |
| Cc1c(N)cccc1[N+](=O)[O-] |  | -8.84% (inactive) |
| C=C(C)C(=O)OCCO |  | -6.41% (inactive) |
| C[C@H]1C[C@H]2[C@@H]3CCC4=CC(=O)C=C[C@]4(C)[C@@]3(Cl)[C@@H](O)C[C@]2(C)[C@@]1(O)C(=O)CO |  | -1.14% [at 42.5 µM] (inactive) |
| CCCCNc1ccc(C(=O)OCCOCCOCCOCCOCCOCCOCCOCCOCCOC)cc1 |  | -4.7% [at 42.5 µM] (inactive) |
| O=C(NCC1CN(c2ccc(N3CCOCC3=O)cc2)C(=O)O1)c1ccc(Cl)s1 (stereo not given) |  | -0.896% [at 42.5 µM] (inactive) |
| C=C(C)C(=O)OCC |  | 8.87% (inactive) |
| CC(C)(C)OCC1CO1 (stereo not given) |  | -7.24% (inactive) |
| c1ccc(C(O[C@H]2CCCN(CCc3ccc4c(c3)OCO4)C2)c2ccccc2)cc1 |  | -1.75% [at 42.5 µM] (inactive) |
